Out of some 16,000 compounds screened, about 5,800 (36%) were called active. Not shown: some 23% with an inconclusive outcome. Calls follow the shape of the dose curve; as a rule, active = well fitted curve in the direction sought with a large enough effect; inconclusive = small, poorly fitted or top-dose-only effect, or effect the other way; inactive = no such curve, though single readings can be large or run the other way. The list shows a part of the results.
molecular target: Cytochrome P450 2C19 (Homo sapiens) (UniProt P33261); experiment: Cytochrome panel assay with activity outcomes; details: recombinant CYP, pro-luciferin dealkylation, luminescence, p450-cyp2c19; series mostly up to 57.1 µM
Sequence (P33261 whole entry, looked up): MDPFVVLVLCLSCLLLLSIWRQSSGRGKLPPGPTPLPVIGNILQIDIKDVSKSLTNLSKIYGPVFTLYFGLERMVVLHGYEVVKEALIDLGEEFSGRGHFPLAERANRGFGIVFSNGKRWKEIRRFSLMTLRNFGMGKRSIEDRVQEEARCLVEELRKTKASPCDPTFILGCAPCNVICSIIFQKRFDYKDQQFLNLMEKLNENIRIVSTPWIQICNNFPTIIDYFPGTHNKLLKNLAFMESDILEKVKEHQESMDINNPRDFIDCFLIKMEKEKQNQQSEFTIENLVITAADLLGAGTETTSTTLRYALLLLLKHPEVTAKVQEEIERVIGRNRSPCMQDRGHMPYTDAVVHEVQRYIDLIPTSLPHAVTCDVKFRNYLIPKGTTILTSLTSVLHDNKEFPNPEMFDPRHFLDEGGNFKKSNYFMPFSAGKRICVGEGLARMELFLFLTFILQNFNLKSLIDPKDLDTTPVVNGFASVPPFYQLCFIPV
% is scaled to controls: 0 for no effect and ±100 for the full control effect.

AC50, active:
CCC(NC(=O)C1(C)CC1(Br)Br)c1ccc(C)cc1 (stereo not drawn) 2.51 µM
O=C(NCc1ccccc1)C12CN(Cc3ccccc3)CC1C(c1cccc([N+](=O)[O-])c1)=NO2 (stereo not drawn) 2.51 µM
NNC(=O)CCSc1ccccc1 3.98 µM
CCCCC(=O)NC(=S)Nc1cccc(NC(=O)CC)c1 10 µM
COc1ccccc1CNCC(O)(c1ccc(Cl)cc1)c1ccc(Cl)cc1 2.82 µM
COc1ccc(CNc2ncnc3ccc(-c4ccccc4OC)cc23)c(OC)c1 7.94 µM
CCCCOC(=O)CSc1nnc(-c2cc(OC)c(OC)c(OC)c2)o1 15.8 µM
Cc1ccc(NC(=O)c2cc([N+](=O)[O-])ccc2NCc2cccnc2)cc1Cl 0.0794 µM
O=C(Nc1ccc(Cl)cc1)OCc1cc(-c2ccccc2)on1 0.447 µM
C/C(=N/NC(=O)c1cccs1)c1ccc(NC(=O)COc2ccc(Cl)cc2Cl)cc1 14.1 µM
COc1ccc(S(=O)(=O)Nc2ccc(F)cc2)c(C)c1C 0.0891 µM
CCSc1nc2c(c(=O)[nH]1)C(c1ccncc1)C(C(=O)OC(C)C)=C(C)N2 (stereo not drawn) 0.708 µM
Oc1ccccc1C(Sc1nc2ccccc2s1)Sc1nc2ccccc2s1 3.16 µM
O=S(=O)(NCc1cc(-c2ccc(Cl)cc2)no1)c1ccc(Cl)cc1 1.58 µM
CCCCCOc1ccc(C(=O)NCC2(c3ccccc3)CCOCC2)cc1 7.94 µM
CCOC(=O)CSC1=C(C#N)C(C)C2=C(CCCC2=O)N1 (stereo not drawn) 0.708 µM
CSc1nsc(SCc2ccc(Cl)cc2)n1 0.447 µM
Cc1cnc(NC(=O)CCCc2nc3ccccc3s2)s1 7.94 µM
CCn1cc(-c2nnnn2-c2ccc(Cl)cc2)c(=O)c2ccccc21 17.8 µM
O=C(CCc1nc(-c2ccccc2)no1)NCCc1ccccc1 5.01 µM
CCN1CCc2nc(NC(=O)c3ccc4c(c3)OCCO4)sc2C1 15.8 µM
COc1ccc(N2CCN(S(=O)(=O)c3ccc4c(c3)CCCC4)CC2)c([N+](=O)[O-])c1 2 µM
Cn1c(=O)c2c(ncn2CC(COCc2ccccc2Cl)OCc2ccccc2Cl)n(C)c1=O (stereo not drawn) 8.91 µM
COc1ccc(C(=O)Nc2cccc(OC(=O)c3ccc(C)c(C)c3)c2)cc1 7.94 µM
O=S(=O)(c1cccc2nsnc12)N1CCCC1 0.891 µM
Cc1nc2cnc(N(C)C)nc2n(CCc2ccccc2)c1=O 0.631 µM
O=C(O)C(Sc1ccc(Cl)cc1)Sc1ccc(Cl)cc1 0.1 µM
c1ccc2sc(NC3=NCN(C4CCCCCC4)CN3)nc2c1 1.12 µM
Cc1cc(Cl)ccc1Oc1ncnc2oc(-c3ccccc3)cc12 1.12 µM
CCCCn1c(SCc2c(C)noc2C)nc2cc(S(N)(=O)=O)ccc21 14.1 µM
COc1cccc(NC(=O)c2cc(-c3cccnc3)nc3c(Cl)cccc23)c1 6.31 µM
COc1cc(/C=C/C(=O)Nc2cc(C(F)(F)F)ccc2Cl)cc(OC)c1OC 20 µM
CCC1(C)Cc2c(sc3nnn(CC(=O)Nc4ccc(C)cc4)c(=O)c23)CO1 (stereo not drawn) 10 µM
CCCCC1CCC(c2nc(-c3ccccn3)no2)CC1 (stereo not drawn) 22.4 µM
CCn1c(/C=C2/C(=O)N(C)c3ccccc32)nc2ccccc2c1=O 15.8 µM
CN(C(=S)NC(=O)c1ccccc1Br)C1CCCCC1 7.94 µM
O=S(=O)(c1cccc(C(F)(F)F)c1)N1CCC(c2cc(-c3cccc4ccccc34)n[nH]2)CC1 7.08 µM
Cc1noc(C)c1-c1nccc(NC2CC2)n1 10 µM
CCc1cc2c(c(CC)n1)CCC(=O)N2Cc1ccc(-c2ccccc2-c2nn[nH]n2)cc1 5.01 µM
CCn1ccnc1C[C@@H]1COc2ccccc2O1 10 µM
CC(C)OC(=O)CN1CCN(C2c3ccccc3-c3ccccc32)CC1 7.08 µM
O=C(CSc1cccc2cccnc12)OCC(=O)c1ccccc1 10 µM
Cc1ccc(C(CC(=O)c2ccco2)SCCO)cc1 (stereo not drawn) 2.82 µM
O=C(Nc1ccc(F)cc1F)c1cccn1-c1ncc(C(F)(F)F)cc1Cl 10 µM
O=C(CSc1nc2ccccc2[nH]1)Nc1c(F)cccc1F 8.91 µM
Cc1cc2cc3c(cc2nc1SCC(=O)Nc1c(C)cccc1C)CCC3 3.55 µM
CCOc1ccc(/C=C/C2=Cc3c(sc(NC(=O)CSc4n[nH]c(N)n4)c3C#N)C(C)(C)C2)cc1 10 µM

AC50, inactive:
N#Cc1cccc(NC(=O)N2CC3(CCN(C(=O)c4cnccn4)CC3)C2)c1
COc1ccc(NC(=O)c2cccs2)c([N+](=O)[O-])c1
CCOC(=O)c1[nH]c2cc3c(cc2c1NC(=O)CN1CCC2(CC1)OCCO2)OCO3
CCOC(=O)c1c(-c2cccc(C)c2)csc1NC(=O)c1c(-c2ccccc2)noc1C
COc1ccccc1N1CCN(CCCCN2C(=O)c3ccccc3C2=O)CC1
CN1CCc2c(sc3c2c(=O)n(-c2ccccc2)c2nncn32)C1
CN(C)C(=O)c1ccc(-c2cncnc2NC2CCNCC2)cc1
COc1cccc(Nc2ncc3nc(-c4cn(C)c5ccccc45)c(=O)n(CCC#N)c3n2)c1
COc1ccc(-n2c(=O)cnc3cnc(N4CCNCC4)nc32)cc1
CCn1cc(C(=O)O)c(=O)c2cc3c(cc21)OCO3
COc1ccc(-n2c(=O)c(-c3cc(F)cc(F)c3)nc3cnc(N4CCNCC4)nc32)cc1
O=C(c1ccncc1)N1CCC2(CC1)CN(Cc1cc(C(F)(F)F)cc(C(F)(F)F)c1)C2
COC(=O)CNC(=O)CCCCC(=O)NCC(=O)OC
COc1ccc(-n2c(=O)c(C)nc3cnc(N4CCNCC4)nc32)cc1
C/C=C\C[C@H](C)[C@H](O)[C@H]1C(=O)N[C@@H](CC)C(=O)N(C)CC(=O)N(C)[C@@H](CC(C)C)C(=O)N[C@@H](C(C)C)C(=O)N(C)[C@@H](CC(C)C)C(=O)N[C@@H](C)C(=O)N[C@@H](C)C(=O)N(C)[C@@H](CC(C)C)C(=O)N(C)[C@@H](CC(C)C)C(=O)N(C)[C@@H](C(C)C)C(=O)N1C
COc1ncnc(NS(=O)(=O)c2ccc(N)cc2)c1OC
COc1ccc(C(=O)n2nc(-c3ccccc3)nc2SC)cc1
CC1CCN(c2ccc(/C=N/n3nnnc3N)cc2[N+](=O)[O-])CC1
CC(=O)N1CCC2(CCCN(c3ccccn3)C2)CC1
CS(=O)(=O)N1CCC2(CC1)CN(c1ncccn1)C2
CN(C)Cc1ccccc1-c1nccc(Nc2ccc(F)cc2)n1
COc1ccc(-n2c(=O)c(-c3ccc(F)c(F)c3)nc3cncnc32)cc1
COCCNc1ncncc1-c1c(C)noc1C
CNCCCC1c2ccccc2C=Cc2ccccc21
CCNC(=O)C/C(C)=N/NC(=O)C12CC3CC(CC(C3)C1)C2
O=C(c1cnccn1)N1CCC2(CC1)CN(Cc1nccs1)C2
CN(C)c1ccc(O)c2c1C[C@H]1C[C@H]3[C@@H](N(C)C)C(=O)C(C(N)=O)=C(O)[C@]3(O)C(=O)C1=C2O
CN(Cc1ccccc1)c1nc(-c2ccc([N+](=O)[O-])cc2)nc2ccccc12
Cc1ccc(C2C(C(=O)c3ccco3)=C(O)C(=O)N2c2nnc(C)s2)cc1 (stereo not drawn)
Cn1c(=O)c(-c2cccs2)nc2cnc(N3CCNCC3)nc21
Cn1c(=O)c2c(n(Cc3ccccc3)c1=O)NC(=O)C2CC(=O)NCc1cccc(Cl)c1 (stereo not drawn)

activity, negative = inhibition, inactive:
N/C(CC/C(N)=N/O)=N\O 20.3% [at 11.4 µM]
C[C@@]12CC(=O)[C@@H]3[C@@H](CCC4=CC(=O)CC[C@]43C)[C@@H]1CC=C2CC(=O)O 30.4% [at 11.4 µM]
N[C@@H](Cc1[nH]nc2ccccc12)C(=O)O 2.15% [at 11.4 µM]
Cc1noc(NC(=O)Nc2ccccc2F)c1C#N -17.8% [at 11.4 µM]
C[N+]1(NCC[N@@+]2(C)CCc3ccccc3C2)CCCCC1 13.4% [at 11.4 µM]
CC(=O)/C(=N\N=C(N)N)c1ccccc1 102% [at 11.4 µM]
C[C@@H](N=C(N)N)C(=O)O 36.5% [at 11.4 µM]
NCCSC[C@H](N)C(=O)O -6.06% [at 11.4 µM]
CCOC(=O)c1cnc(N(C)C)nc1SC(=N)N 7.18% [at 11.4 µM]
C[C@]1(O)CC[C@H]2[C@H]3CC=C4N5CCN=C5CC[C@@]4(C)[C@H]3CC[C@@]21C 14.3% [at 11.4 µM]
O=C1C(=O)c2ccccc2C(O)=C1C1CCC(c2ccc(Cl)cc2)CC1 (stereo not drawn) -17% [at 25.6 µM]
O=C(N/N=C1/C[C@@H](O)[C@@H](O)[C@@H]2[C@@H]3C(=O)N(Cc4ccccc4)C(=O)[C@H]3CC[C@H]12)OCc1ccccc1 0.945% [at 11.4 µM]
C/C(=N\[N+](C)(C)C)c1ccc(C)c(C)c1 17.4% [at 11.4 µM]
CON(C)C(=O)c1nnc2c(n1)[nH]c1ccccc12 -38.3% [at 11.4 µM]
Cn1c(=O)c2[nH]c(/N=N\N3CCN(CCO)CC3)nc2n(C)c1=O 7.88% [at 11.4 µM]
